# The panel holds about 83,000 compounds, 20% with a hit somewhere; the sample as a whole holds those more often.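 Each cell line was grown in a 96-well plate and treated with one concentration of compound for 48 hours. Values below 10 were considered active.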 Values without a mark were called inactive. Calls of active or inactive are those of the source.
# Key:
# Test in all cases: NCI-60 one-dose screen, 48 h (100 = growth as untreated, 0 = no growth, -100 = all killed)
# Details in all cases: 10 µM unless noted
# MOLT-4 leukemia = system: MOLT-4 leukemia
# RPMI-8226 leukemia = system: RPMI-8226 leukemia
# OVCAR-8 ovarian = system: OVCAR-8 ovarian
# OVCAR-5 ovarian = system: OVCAR-5 ovarian
# OVCAR-4 ovarian = system: OVCAR-4 ovarian
# SK-OV-3 ovarian = system: SK-OV-3 ovarian
# OVCAR-3 ovarian = system: OVCAR-3 ovarian
# HS 578T breast = system: HS 578T breast
# NCI/ADR-RES ovarian = system: NCI/ADR-RES ovarian
# T-47D breast = system: T-47D breast
# BT-549 breast = system: BT-549 breast
# MDA-MB-435 melanoma = system: MDA-MB-435 melanoma
# SW-620 colon = system: SW-620 colon
# MCF7 breast = system: MCF7 breast
# HCT-116 colon = system: HCT-116 colon
# HCC-2998 colon = system: HCC-2998 colon
# KM12 colon = system: KM12 colon
# IGROV1 ovarian = system: IGROV1 ovarian
Structure (SMILES),growth (MOLT-4 leukemia),growth (RPMI-8226 leukemia),growth (OVCAR-8 ovarian),growth (OVCAR-5 ovarian),growth (OVCAR-4 ovarian),growth (SK-OV-3 ovarian),growth (OVCAR-3 ovarian),growth (HS 578T breast),growth (NCI/ADR-RES ovarian),growth (T-47D breast),growth (BT-549 breast),growth (MDA-MB-435 melanoma),growth (SW-620 colon),growth (MCF7 breast),growth (HCT-116 colon),growth (HCC-2998 colon),growth (KM12 colon),growth (IGROV1 ovarian)
COc1ccc(C2=CC(c3ccc(OC)c(OC)c3)c3c(c4ccccc4oc3=O)O2)cc1OC (configuration not stated),11.9%,-48.5% (active),36.2%,60.2%,42.8%,25.6%,-16.3% (active),-5.68% (active),29%,35%,-4.49% (active),-72.9% (active),18.5%,11.8%,24.2%,31.4%,16.2%,–
CCCCCCCC[N+](C)(CCCCCCCC)CCCCCCCC,37.4%,44.2%,-100% (active),-100% (active),-94.1% (active),-97.8% (active),-100% (active),-66.6% (active),-100% (active),-73.4% (active),–,-90.8% (active),-100% (active),-100% (active),-100% (active),-98% (active),-100% (active),–
ClCCN(CCCl)c1ccc(/C=N\N=C\c2ccc(N(CCCl)CCCl)cc2)cc1,–,39.8%,33.8%,107%,53%,19.6%,55.7%,78.2%,55.1%,–,50.5%,27.4%,36.8%,35.1%,36.7%,45.7%,30.3%,71.5%
O=P(N1CC1)(N1CC1)N1CCc2ccccc21,–,–,103%,112%,115%,111%,107%,106%,101%,111%,99.4%,111%,101%,86.5%,94.2%,99.5%,113%,130%
CCCCCCCCCCCCCCCCCCOc1ccccc1COP(=O)(O)OOCC[N+](C)(C)C,-36.1% (active),–,-30.5% (active),40.5%,34.6%,36.2%,-29.2% (active),15.6%,88.5%,16.8%,25.5%,7.62% (active),6.94% (active),16.2%,1.15% (active),-8.6% (active),0.411% (active),-74.1% (active)
COc1cc2c(c(OC)c1OC)-c1ccc([O-])c(=O)cc1[C@@H](NC(C)=O)CC2.COc1cc2c(c(OC)c1OC)-c1ccc([O-])c(=O)cc1[C@@H](NC(C)=O)CC2.[Cu+2],10.5%,15.3%,23.2%,54.3%,48.6%,17.2%,-26.7% (active),–,40.4%,41.1%,12.8%,-18.8% (active),19.3%,11%,8.67% (active),-14.9% (active),6.75% (active),-0.159% (active)
O=c1[nH]c2ccc([N+](=O)[O-])cc2c(=O)o1,–,98.5%,104%,101%,98.8%,102%,113%,–,101%,111%,95.3%,111%,105%,–,103%,102%,106%,105%
CCOP1(=O)CC(C)=C(Cl)C(P(=O)(OCC)OCC)C1 (configuration not stated),106%,107%,84.3%,82.9%,92.4%,98.8%,94.5%,103%,85.8%,96.4%,112%,114%,97.3%,–,107%,86.3%,114%,–
O=C(O)CNC(=O)C(Cl)(Cl)Cl,91.7%,92.3%,90.3%,97.1%,99.5%,108%,108%,–,108%,94.5%,103%,97.8%,94.8%,91.1%,107%,104%,101%,100%
CC(C)[C@]12O[C@H]1[C@@H]1O[C@]13[C@]1(O[C@H]1C[C@H]1c4c(C(=O)c5ccccc5)oc(OC(=O)c5ccccc5)c4CC[C@@]13C)[C@@H]2O,–,–,6.13% (active),15.2%,21.3%,27.3%,-57.5% (active),-30.6% (active),8.83% (active),6.53% (active),-24.3% (active),-87.9% (active),-3.73% (active),12.5%,5.12% (active),-15.3% (active),-15.7% (active),-33% (active)
Clc1ccc2nnnn2n1,17.3%,5.38% (active),74.1%,67.1%,37.8%,92%,-3.95% (active),89.6%,59.2%,57.4%,29.1%,-1.91% (active),24.5%,19.2%,-15.9% (active),107%,-38% (active),–
N#CC1(C#N)C(c2ccc(N(CCCl)CCCl)cc2)OC23CCCCC2C1(C#N)C(=N)O3 (configuration not stated),–,96.2%,80.6%,105%,91.9%,96.8%,98.5%,101%,71%,65.6%,84.6%,101%,88.6%,49.3%,89.2%,95.2%,100%,77%
CC1(C)N=C(N)N=C(N)N1c1cccc(CCCCc2ccc(Cl)c(S(=O)(=O)F)c2)c1,38.3%,45.7%,19.4%,49.6%,50.5%,72.8%,47.1%,83.9%,104%,86.6%,51.8%,35.8%,30.9%,28.8%,17.7%,35.1%,22.3%,–
C=CCn1cc(C=C2C(=O)N(C)C(=O)N(C)C2=O)c2ccccc21,97.6%,–,83.1%,14.9%,97.6%,87.4%,96.1%,76%,101%,88.7%,98%,101%,97.9%,88.3%,100%,98.1%,102%,95.6%
O=C1C=C2C(=CCOC2O)O1 (configuration not stated),–,-19.1% (active),-21.5% (active),41.5%,25.4%,100%,-78.6% (active),50%,0.601% (active),13.7%,52.8%,5.62% (active),-47.3% (active),13.3%,-69.5% (active),93.3%,20.5%,42.9%
CC1(C)N=C(N)N=C(N)N1c1ccc(CCCCc2ccc(Cl)c(S(=O)(=O)F)c2)c(Cl)c1,-33.1% (active),-24.2% (active),5.53% (active),44.9%,35.8%,57.4%,29.5%,75.3%,55.6%,42.3%,24.7%,24.6%,24.4%,19.1%,19.6%,23.7%,15.2%,–
N#Cc1c(Br)n(C2OC(CO)C(O)C2O)c2ncnc(N)c12 (configuration not stated),–,–,35.2%,95.5%,75.3%,78.3%,–,39.5%,52.9%,9.15% (active),73.5%,51.4%,30.5%,3.47% (active),40.3%,83.7%,34%,-35.1% (active)
COc1ccc(N(CC(=O)NCCC[Te]c2ccccc2)C(=O)CCSC2=C(C)C(=O)c3ccccc3C2=O)cc1,–,-40.9% (active),8.05% (active),-57.4% (active),20.2%,-55.6% (active),-40.4% (active),-10.3% (active),-36.3% (active),-57.7% (active),-18.2% (active),11.9%,5.47% (active),-22.3% (active),-65.1% (active),–,-17.3% (active),-68.3% (active)
O=C1CC2(CC3(Cl)C(Cl)=C(Cl)C2(Cl)C3(Cl)Cl)C(=O)O1 (configuration not stated),96.5%,105%,104%,94.4%,116%,112%,114%,–,101%,–,107%,103%,113%,99.4%,91.1%,102%,106%,105%

# Reference: PubChem BioAssay (NCI)
